# Measured values from paper PMC11995724, “Antibiotic target discovery by integrated phenotypic and activity-based profiling of electrophilic fragments” (Cell chemical biology, 2025).
# The whole screen tested about 3,200 compounds, of which about 75 (2%) showed an effect of 50% or more. Only a selection was taken, and strong results are over-represented in it overall.
# System: T1, S. aureus MSSA476
# T1 construct: MSSA476
# Set-up: species or system S. aureus MSSA476 (TSB) or V. cholerae SAD30 (LB); 384-well bacterial growth screen at 25 uM, OD600 relative to DMSO control
# Details: relative growth, OD600, TSB; 25 µM; inhibitor
row,Structure (SMILES),% of control remaining
1,"Cc1cc(C)n(CCCNC(=O)C(C)Cl)n1 (stereo not drawn) [7-O19, 2-chloro-N-[3-(3,5-dimethyl-1H-pyrazol-1-yl)propyl]propanamide]",98.2732%
2,"CN(c1ccc(C(=O)CCl)cc1)S(C)(=O)=O [10-F19, N-[4-(2-chloroacetyl)phenyl]-N-methylmethanesulfonamide]",-0.3125%
3,"CCC(=O)N1CCc2cc(C(=O)CCl)ccc21 [10-C22, 1-[5-(2-chloroacetyl)-2,3-dihydro-1H-indol-1-yl]propan-1-one]",125.938%
4,"CCN(Cc1ccccc1)C(=O)CCl [6-O21, N-benzyl-2-chloro-N-ethylacetamide]",79.9024%
5,"CC1Cc2cc(C(=O)CCl)ccc2N1S(C)(=O)=O (stereo not drawn) [10-A04, 2-chloro-1-(1-methanesulfonyl-2-methyl-2,3-dihydro-1H-indol-5-yl)ethan-1-one]",1.875%
6,"Cc1ccc(C=C(C#N)C(=O)Nc2ccccc2Cl)s1 [9-C22, N-(2-chlorophenyl)-2-cyano-3-(5-methylthiophen-2-yl)prop-2-enamide]",83.2959%
7,"CCC(c1cc(Cl)cc(Cl)c1)N(C)C(=O)CCl (stereo not drawn) [7-L10, 2-chloro-N-[1-(3,5-dichlorophenyl)propyl]-N-methylacetamide]",75.0392%
8,"CC(c1ccc(C(F)(F)F)c(Cl)c1)N(C)C(=O)CCl (stereo not drawn) [7-F14, 2-chloro-N-{1-[3-chloro-4-(trifluoromethyl)phenyl]ethyl}-N-methylacetamide]",6.593%
9,"Cc1csc(-n2c(C)cc(C(=O)CCl)c2C)n1 [10-G05, 2-chloro-1-[2,5-dimethyl-1-(4-methyl-1,3-thiazol-2-yl)-1H-pyrrol-3-yl]ethan-1-one]",121.563%
10,"COc1ccc(OC)c(-c2csc(NC(=O)CCl)n2)c1 [4-H12, 2-chloro-N-[4-(2,5-dimethoxyphenyl)-1,3-thiazol-2-yl]acetamide]",86.8985%
11,"N#CC(=Cc1ccc(C(F)(F)F)cc1)C(=O)Nc1ccccc1 [9-I04, 2-cyano-N-phenyl-3-[4-(trifluoromethyl)phenyl]prop-2-enamide]",99.7753%
12,"CCNC(=O)C(C#N)=Cc1ccc(OC(F)F)cc1 [8-E05, 2-cyano-3-[4-(difluoromethoxy)phenyl]-N-ethylprop-2-enamide]",113.527%
13,"C=CC(=O)Nc1ccc(S(C)(=O)=O)cc1OCC [2-C08, N-(2-ethoxy-4-methanesulfonylphenyl)prop-2-enamide]",116.275%
14,"CC(Cl)C(=O)N(Cc1nnc(-c2ccccc2Cl)o1)C1CC1 (stereo not drawn) [5-B17, 2-chloro-N-{[5-(2-chlorophenyl)-1,3,4-oxadiazol-2-yl]methyl}-N-cyclopropylpropanamide]",92.5319%
15,"Cc1cc(C(=O)CCl)c(C)n1-c1ccc2c(c1)OCO2 [10-K14, 1-[1-(1,3-dioxaindan-5-yl)-2,5-dimethyl-1H-pyrrol-3-yl]-2-chloroethan-1-one]",139.375%
16,"CS(=O)(=O)N1CCCc2cc(C(=O)CCl)ccc21 [10-H19, 2-chloro-1-(1-methanesulfonyl-1,2,3,4-tetrahydroquinolin-6-yl)ethan-1-one]",1.5625%
17,"C=CC(=O)N1CCCCC1c1noc(C2CC2)n1 (stereo not drawn) [3-K12, 1-[2-(5-cyclopropyl-1,2,4-oxadiazol-3-yl)piperidin-1-yl]prop-2-en-1-one]",93.3391%
18,"O=C(CCl)c1cscn1 [10-L08, 2-chloro-1-(1,3-thiazol-4-yl)ethan-1-one]",27.8125%
19,"N#CC(C(=O)CCl)=C1NC2=C(CCc3ccccc32)S1 [10-N10, 4-chloro-2-{1H,2H,4H,5H-naphtho[1,2-d][1,3]thiazol-2-ylidene}-3-oxobutanenitrile]",59.6875%
20,"CC(Cl)C(=O)Nc1ccc(S(N)(=O)=O)cc1 (stereo not drawn) [6-B06, 2-chloro-N-(4-sulfamoylphenyl)propanamide]",82.2927%
21,"CC(Cl)C(=O)Nc1sc2c(c1C#N)CCCCC2 (stereo not drawn) [5-B20, 2-chloro-N-{3-cyano-4H,5H,6H,7H,8H-cyclohepta[b]thiophen-2-yl}propanamide]",104.918%
